Source: PubChem BioAssay (NCI)
This is part of a sample that, as a whole, favours compounds with a hit. Of some 79,000 tested, about 15% had one in any assay. Values without a mark were called inactive. Active and inactive are the calls of the source. Rule as the data show it: active = growth inhibition above about 70%; inactive = the rest.

How the values were obtained:
[1] = NCI Yeast Anticancer Drug Screen. Data for the rad50 strain (AID 155);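 also: 0% = growth of vehicle-only cultures of the same strain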; conditions: S. cerevisiae rad50 strain growth inhibition, stronger effect = higher value
Summary of the method: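 DNA repair mutant yeast, compound exposure, growth read-out; inhibition is taken relative to vehicle.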

[2] = NCI Yeast Anticancer Drug Screen. Data for the mec2-1 strain (AID 157); conditions: S. cerevisiae mec2-1 strain, stronger effect = higher value
Summary of the method: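 Mutant yeast (mec2-1) grown with compound; growth inhibition relative to vehicle control reported.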

[3] = NCI Yeast Anticancer Drug Screen. Data for the sgs1 mgt1 strain (AID 161);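 also: 0% = growth of cultures given vehicle only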; conditions: S. cerevisiae sgs1 mgt1 strain, stronger effect = higher value
Summary of the method: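 Growth of a repair-deficient yeast mutant was monitored after compound treatment and expressed as inhibition relative to vehicle-treated cultures.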

[4] = NCI Yeast Anticancer Drug Screen. Data for the cln2 rad14 strain (AID 165);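 also: 0% = growth equal to vehicle treated cultures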; conditions: S. cerevisiae cln2 rad14 strain, stronger effect = higher value
Summary of the method: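 Readout is yeast growth inhibition versus vehicle-treated controls, using a strain with cln2 and rad14 alterations exposed to compound.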

[5] = NCI Yeast Anticancer Drug Screen. Data for the bub3 strain (AID 167); conditions: S. cerevisiae bub3 mutant strain, stronger effect = higher value
Summary of the method: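 In this screen, a yeast mutant lacking normal mitotic checkpoint function is challenged with compound. Relative growth versus vehicle gives the inhibition value.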

[6] = NCI Yeast Anticancer Drug Screen. Data for the mlh1 rad18 strain (AID 175); conditions: S. cerevisiae mlh1 rad18 strain growth inhibition, stronger effect = higher value
Summary of the method: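 Genetically defined yeast (DNA repair-deficient) exposed to compounds; growth inhibition determined relative to vehicle.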

[7] = at 5.0 µM (retest, dose inferred, filed as 0.5)
[8] = at 50.0 µM (retest, dose inferred, filed as 5.0)

| Compound | growth inhibition [1, 7] | growth inhibition [1, 8] | growth inhibition ([1]; at 50.0 µM) | growth inhibition [2, 7] | growth inhibition [2, 8] | growth inhibition ([2]; at 50.0 µM) | growth inhibition [3, 7] | growth inhibition [3, 8] | growth inhibition ([3]; at 50.0 µM) | growth inhibition [4, 7] | growth inhibition [4, 8] | growth inhibition ([4]; at 50.0 µM) | growth inhibition [5, 7] | growth inhibition [5, 8] | growth inhibition ([5]; at 50.0 µM) | growth inhibition [6, 7] | growth inhibition [6, 8] | growth inhibition ([6]; at 50.0 µM) |
| --- | --- | --- | --- | --- | --- | --- | --- | --- | --- | --- | --- | --- | --- | --- | --- | --- | --- | --- |
| O=C(O)CC(C(=O)O)C(c1cccc2ccccc12)c1cccc2ccc3ccccc3c12 (configuration not stated) | 6% | 98% (active) | 98.3% (active) | 5% | 99% (active) | 98.2% (active) | -5% | 99% (active) | 98.3% (active) | 4% | 98% (active) | 98.7% (active) | 4% | 99% (active) | 98.7% (active) | 7% | 99% (active) | 97.8% (active) |
| OCCC(CCN1CCOCC1)(c1ccccc1)C1(O)CCCC1 (configuration not stated) | 3% | 3% | -2.95% | 5% | 2% | 45.3% | 8% | 3% | 74.4% (active) | 2% | 2% | 71.2% (active) | -3% | -4% | 61.4% | -2% | -2% | 73.8% (active) |
| C[n+]1c(/C=C/c2ccc(Cl)cc2)sc2ccccc21 | -4% | 36% | 60.5% | -6% | 51% | 51.9% | -11% | 36% | 73% (active) | 1% | 28% | 75.2% (active) | -12% | 34% | 29.6% | 11% | 50% | 78.8% (active) |
| C#C[C@]1(OC(C)=O)CC[C@H]2[C@@H]3CCC4=CC(=O)CC[C@@H]4[C@H]3CC[C@@]21C | 4% | 16% | 97.6% (active) | 7% | 15% | 88.3% (active) | 2% | 29% | 97.2% (active) | 9% | 22% | 89.7% (active) | 5% | 13% | 93.8% (active) | 3% | 19% | 96.8% (active) |
| COc1ccc(CSC(=S)Nc2ccc(Cl)c(C(F)(F)F)c2)cc1 | 27% | 30% | 89.7% (active) | 15% | 16% | 90.2% (active) | 43% | 49% | 89% (active) | 44% | 38% | 88.7% (active) | 47% | 63% | 88.3% (active) | 17% | 21% | 87.2% (active) |
| O=C(O)C(Cc1ccccc1)N=Cc1ccc(O)cc1 (configuration not stated) | 70% (active) | 97% (active) | 11.1% | 58% | 99% (active) | 11.8% | 79% (active) | 98% (active) | 6.8% | 33% | 97% (active) | 43.8% | 43% | 98% (active) | 20.2% | 68% | 98% (active) | -1.05% |
| CCC12C=CCN3CC[C@@]4(c5cc([C@@]6(C(=O)OC)C[C@@H]7CN(CCc8c6[nH]c6ccccc86)C[C@](O)(CC)C7)c(OC)cc5N(C)[C@H]4[C@@](O)(C(=O)OC)[C@@H]1OC(=O)CCCCCCCCCCCN1C(=O)C=CC1=O)[C@H]32 (some centres not stated) | 16% | 98% (active) | 88.5% (active) | 42% | 99% (active) | 92.4% (active) | 35% | 98% (active) | 92.7% (active) | 16% | 95% (active) | 90.5% (active) | -23% | 96% (active) | 91% (active) | 32% | 98% (active) | 91.5% (active) |
| Oc1ccccc1C1CCCCC1 | 1% | 38% | 88.5% (active) | 3% | 17% | 84.3% (active) | 0% | 47% | 96.1% (active) | 4% | -10% | 46.6% | -9% | 6% | 73.2% (active) | 4% | 46% | 93.2% (active) |
| O=C1CSc2ccccc2-n2cccc21 | 5% | 6% | 9.55% | 11% | 8% | 3.35% | 6% | -4% | 61.5% | 32% | 30% | -1.1% | 77% (active) | 77% (active) | -11.2% | 5% | 15% | 1.95% |
| CCCCCCCCCCS(=O)(=O)Nc1ccc(C(=O)NN)cc1 | 60% | 83% (active) | 92.6% (active) | 29% | 48% | 71% (active) | 42% | 82% (active) | 89.5% (active) | 54% | 80% (active) | 91% (active) | 48% | 82% (active) | 79% (active) | 69% | 87% (active) | 92.7% (active) |
| S=C(S)NCCN1CCNCC1 | 9% | -14% | 36.8% | -20% | -10% | -38.1% | 0% | -16% | -27.9% | -3% | 1% | 73.8% (active) | -6% | -11% | -40.6% | -4% | -1% | -10.3% |
| CCCCCCSc1nn(CCC#N)c(=O)[nH]c1=O | -1% | -36% | 96% (active) | 5% | 36% | 93.5% (active) | 1% | 40% | 91.5% (active) | 13% | 10% | 78.5% (active) | 24% | -6% | 74.8% (active) | 3% | 21% | 96.7% (active) |
| N#CC(Cl)CS(=O)(=O)c1ccccc1 (configuration not stated) | 81% (active) | 100% (active) | 99.5% (active) | 96% (active) | 100% (active) | 99.5% (active) | 31% | 99% (active) | 99.5% (active) | 49% | 99% (active) | 99.2% (active) | 95% (active) | 100% (active) | 95.2% (active) | 88% (active) | 100% (active) | 99.5% (active) |
| O=[N+]([O-])C1CCC(C2=CSC3CCCCC3N2)CC1 (configuration not stated) | 12% | 7% | 34.6% | -16% | 44% | 57.5% | -9% | 23% | 38.8% | 23% | 31% | 11.4% | 0% | 52% | 67.8% | -1% | 60% | 18% |
| CCCCCCCCCCCC(=O)N(CCOC(=O)c1ccco1)CCOC(=O)c1ccco1 | 46% | 96% (active) | 99% (active) | 43% | 99% (active) | 99% (active) | 31% | 98% (active) | 99.2% (active) | 29% | 98% (active) | 98.5% (active) | 34% | 96% (active) | 97.8% (active) | 34% | 97% (active) | 98.8% (active) |
| OC(CCN1CCOCC1)c1ccc(Sc2ccccc2)cc1 (configuration not stated) | 55% | 29% | 98% (active) | 46% | 21% | 98.9% (active) | 61% | 59% | 98.6% (active) | 53% | 15% | 67.1% | 88% (active) | 88% (active) | 99.3% (active) | 62% | 58% | 97.2% (active) |
| COC(=O)/C=C1/OC(c2ccccc2)=C(Br)C1=O | 17% | 17% | 89.3% (active) | 11% | 11% | 91.3% (active) | 11% | 11% | 86.5% (active) | -6% | -6% | 88.3% (active) | -2% | -2% | 88.5% (active) | 15% | 15% | 85.3% (active) |
| C[n+]1c(/C=C/c2cccc([N+](=O)[O-])c2)sc2ccccc21 | 10% | 97% (active) | 97.6% (active) | 15% | 99% (active) | 96.2% (active) | -1% | 98% (active) | 97.9% (active) | 14% | 97% (active) | 98.8% (active) | 7% | 97% (active) | 96% (active) | 13% | 98% (active) | 99.2% (active) |
| O=C(O)COc1ccccc1C(=O)O | 0% | -3% | 4.55% | -2% | -3% | 29.4% | 1% | 0% | -1.95% | -2% | 2% | 23.8% | -5% | -5% | 11.6% | 1% | -1% | 5.7% |
